The panel holds about 83,000 compounds, 20% with a hit somewhere; the sample as a whole holds those more often.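 Growth was measured after 48 h exposure to one concentration of compound in 96-well plates. Values under 10 count as active.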 Active and inactive are the calls of the source.
Experiments:
Assay in all cases: NCI-60 one-dose screen, 48 h (100 = growth as untreated, 0 = no growth, -100 = all killed)
Conditions in all cases: 10 µM unless noted
SK-MEL-2 melanoma = tested on: SK-MEL-2 melanoma
EKVX NSCLC = tested on: EKVX NSCLC
SN12C renal = tested on: SN12C renal
UO-31 renal = tested on: UO-31 renal
TK-10 renal = tested on: TK-10 renal
ACHN renal = tested on: ACHN renal
CAKI-1 renal = tested on: CAKI-1 renal
A498 renal = tested on: A498 renal
CCRF-CEM leukemia = tested on: CCRF-CEM leukemia
MOLT-4 leukemia = tested on: MOLT-4 leukemia

Measured: growth

N#CC1=C2NCCCNc3oc(nc3C#N)Cc3ccccc3CC(=N1)O2
inactive: SK-MEL-2 melanoma 93.9% | EKVX NSCLC 99.5% | SN12C renal 105% | UO-31 renal 72.9% | TK-10 renal 106% | ACHN renal 87.4% | CAKI-1 renal 77.3% | A498 renal 95.5% | CCRF-CEM leukemia 30.4% | MOLT-4 leukemia 84.1%

O=C(O)CC1CCN(c2ccc3nnc(Cl)n3n2)CC1
inactive: SK-MEL-2 melanoma 106% | EKVX NSCLC 99.1% | SN12C renal 98.4% | UO-31 renal 81.5% | TK-10 renal 102% | ACHN renal 98.6% | CAKI-1 renal 95.8% | A498 renal 90.2% | CCRF-CEM leukemia 111% | MOLT-4 leukemia 109%

COc1ccc(N2CCN(C3=C(Cl)C(=O)c4ncccc4C3=O)CC2)cc1
inactive: SK-MEL-2 melanoma 95.1% | EKVX NSCLC 99.9% | SN12C renal 84.7% | UO-31 renal 19.2% | TK-10 renal 99.6% | CAKI-1 renal 32.3% | A498 renal 103%
active: ACHN renal -18.7% | CCRF-CEM leukemia 6.79% | MOLT-4 leukemia 4.55%

O=C(/C=C/c1ccc(Cl)c(Cl)c1)Nc1ncc(Cc2ccc(Cl)c(Cl)c2)s1
inactive: SK-MEL-2 melanoma 79.2% | EKVX NSCLC 69.8% | SN12C renal 83.7% | UO-31 renal 63.5% | TK-10 renal 95.8% | ACHN renal 42.6% | CAKI-1 renal 53.9% | A498 renal 99.8% | CCRF-CEM leukemia 71.3% | MOLT-4 leukemia 54.8%

Brc1cccc(-c2cc(-c3cnc4c(c3)OCCO4)n[nH]2)c1
inactive: SK-MEL-2 melanoma 52.1% | EKVX NSCLC 50.4% | SN12C renal 62.8% | UO-31 renal 51% | TK-10 renal 89.9% | ACHN renal 51.6% | CAKI-1 renal 51.8% | A498 renal 50.6% | CCRF-CEM leukemia 36.7% | MOLT-4 leukemia 34.1%

COc1ccc(OC)c(CCn2cncc2-c2c[nH]c3ccc(Cl)cc23)c1
inactive: SK-MEL-2 melanoma 19% | EKVX NSCLC 37.5% | SN12C renal 63.6% | UO-31 renal 46.6% | TK-10 renal 50.7% | ACHN renal 60.5% | CAKI-1 renal 31.3% | A498 renal 44.8% | CCRF-CEM leukemia 49.4% | MOLT-4 leukemia 25%

Fc1cccc(Cl)c1/C=N/Nc1nc(N/N=C/c2c(F)cccc2Cl)nc(N2CCCCC2)n1
active: SK-MEL-2 melanoma -25.8% | UO-31 renal 9.02% | ACHN renal 4.21%
inactive: EKVX NSCLC 13.8% | SN12C renal 23.2% | TK-10 renal 27.2% | CAKI-1 renal 14.1% | A498 renal 52.8% | CCRF-CEM leukemia 22.3% | MOLT-4 leukemia 13.7%

COc1ccccc1/C=C/C(=O)c1nnn(-c2ccc(F)cc2)c1C
inactive: SK-MEL-2 melanoma 93.2% | EKVX NSCLC 69.3% | SN12C renal 68.5% | UO-31 renal 38.1% | TK-10 renal 110% | ACHN renal 46.1% | CAKI-1 renal 38.5% | A498 renal 66.8% | CCRF-CEM leukemia 14% | MOLT-4 leukemia 45%

C#Cc1nc(/C=C\CCCCCCC(=O)NO)cs1
active: UO-31 renal -76.2% | CAKI-1 renal -20.2% | CCRF-CEM leukemia -40.5% | MOLT-4 leukemia -24.6%
inactive: SK-MEL-2 melanoma 92.1% | EKVX NSCLC 82.9% | SN12C renal 80.9% | TK-10 renal 42% | ACHN renal 11.3% | A498 renal 34.2%

Cc1[nH]c(C(=O)Nc2ccc(C(N)=O)cc2N2CCOC(C)C2)c(Cl)c1Cl (stereo not given)
inactive: SK-MEL-2 melanoma 104% | EKVX NSCLC 93.1% | SN12C renal 96.4% | UO-31 renal 82.6% | TK-10 renal 100% | ACHN renal 88.4% | CAKI-1 renal 98.4% | A498 renal 72.4% | CCRF-CEM leukemia 99.5% | MOLT-4 leukemia 96.4%

CNC(=O)c1cc(-n2ccc3cc(NC(=O)Nc4ccc(N5CCN(C)CC5)c(C(F)(F)F)c4)ccc32)ccn1
active: CCRF-CEM leukemia 7.32% | MOLT-4 leukemia -12.8%
inactive: SK-MEL-2 melanoma 87.2% | EKVX NSCLC 84.5% | SN12C renal 94.6% | UO-31 renal 42% | TK-10 renal 121% | ACHN renal 77.4% | CAKI-1 renal 85.8% | A498 renal 87.9%

CN1CCN(c2ccc(Nc3nc(NCCCNS(=O)(=O)c4cccc(F)c4)c4sccc4n3)cc2)CC1
inactive: SK-MEL-2 melanoma 96.8% | EKVX NSCLC 83.3% | SN12C renal 67.4% | UO-31 renal 54.2% | TK-10 renal 91.6% | CAKI-1 renal 17.9% | A498 renal 67.6% | CCRF-CEM leukemia 19.2% | MOLT-4 leukemia 13.3%
active: ACHN renal 7.69%

COc1ccc2c(c1)C=CC1(O2)Oc2ccc(OC)cc2C=C1C (stereo not given)
inactive: SK-MEL-2 melanoma 47.3% | EKVX NSCLC 47.3% | SN12C renal 51.9% | UO-31 renal 44.9% | TK-10 renal 98% | ACHN renal 38% | CAKI-1 renal 30.3%
active: A498 renal 7.58% | CCRF-CEM leukemia 7.74% | MOLT-4 leukemia 9.45%

NS(=O)(=O)c1ccc(Nc2nc(N/N=C/C=C/c3ccccc3)nc(Nc3ccccc3)n2)cc1
inactive: SK-MEL-2 melanoma 45% | EKVX NSCLC 71.3% | SN12C renal 48.1% | UO-31 renal 39.6% | TK-10 renal 86.8% | ACHN renal 38.5% | CAKI-1 renal 46.1% | A498 renal 40.2% | CCRF-CEM leukemia 24.8% | MOLT-4 leukemia 12.3%

CN(C)c1cccc2c(S(=O)(=O)Nc3cccc(-c4csc(NC(=O)CCCCCN5CCN(CCO)CC5)n4)c3)cccc12
inactive: SK-MEL-2 melanoma 99.7% | EKVX NSCLC 85% | SN12C renal 80.1% | UO-31 renal 86.4% | TK-10 renal 120% | ACHN renal 96.9% | CAKI-1 renal 86.1% | A498 renal 101% | CCRF-CEM leukemia 72.8% | MOLT-4 leukemia 47.5%

Cc1csc(/N=C(N)/N=C(\N)c2cccs2)n1
inactive: SK-MEL-2 melanoma 106% | EKVX NSCLC 94.2% | SN12C renal 110% | UO-31 renal 81.5% | TK-10 renal 174% | ACHN renal 107% | CAKI-1 renal 85.1% | A498 renal 120% | CCRF-CEM leukemia 110% | MOLT-4 leukemia 106%

Cc1cc2nc3c4cc(C#N)ccc4n(CCN(C)C)c3nc2cc1C
active: SK-MEL-2 melanoma -86.7% | EKVX NSCLC -7.83% | SN12C renal 2.81% | UO-31 renal -27.9% | TK-10 renal -2.16% | ACHN renal -13.7% | CAKI-1 renal -27.3% | A498 renal -44% | CCRF-CEM leukemia 3.32% | MOLT-4 leukemia 3.23%

COc1cc(-c2nc(-c3ccccc3)[nH]c2-c2ccnc(NCCCNS(=O)(=O)c3cccc(F)c3)n2)ccc1F
inactive: SK-MEL-2 melanoma 105% | EKVX NSCLC 80.8% | SN12C renal 93.8% | UO-31 renal 89.2% | TK-10 renal 137% | ACHN renal 88.7% | CAKI-1 renal 106% | A498 renal 68.9% | CCRF-CEM leukemia 66% | MOLT-4 leukemia 54.4%

CN1CCN(Cc2ccc(NC(=O)c3cncc(C#Cc4cnc5ccc(N6CCOCC6)nn45)c3)cc2C(F)(F)F)CC1
active: SK-MEL-2 melanoma -88.3% | EKVX NSCLC -47.5% | SN12C renal -22.1% | UO-31 renal -81.2% | TK-10 renal -64.3% | ACHN renal -97.8% | CAKI-1 renal -50.3% | A498 renal -94.3% | CCRF-CEM leukemia -2.39% | MOLT-4 leukemia 0.376%

CC(C)Sc1nc(-c2ccccc2)c(C#N)c(N2CCOCC2)n1
active: ACHN renal -6.39%
inactive: SK-MEL-2 melanoma 128% | EKVX NSCLC 69.8% | SN12C renal 28.1% | UO-31 renal 17.9% | TK-10 renal 106% | CAKI-1 renal 52.1% | A498 renal 65.6% | CCRF-CEM leukemia 75.3% | MOLT-4 leukemia 93.5%

COc1cc(/C=N\NC(=O)c2ccc3nc(-c4ccc(Br)cc4)[nH]c3c2)cc(OC)c1OC
inactive: SK-MEL-2 melanoma 60.2% | EKVX NSCLC 78.2% | SN12C renal 63.4% | UO-31 renal 72.3% | TK-10 renal 58.9% | ACHN renal 60.9% | CAKI-1 renal 33.2% | A498 renal 20.8% | CCRF-CEM leukemia 25.8% | MOLT-4 leukemia 31.6%

O=C(CSc1nc2ccccc2c(=O)n1CCc1ccccc1)Nc1ccc(S(=O)(=O)Nc2ccc(Cl)nn2)cc1
inactive: SK-MEL-2 melanoma 111% | EKVX NSCLC 86.9% | SN12C renal 94.9% | UO-31 renal 65.1% | TK-10 renal 149% | ACHN renal 90.6% | CAKI-1 renal 75.1% | A498 renal 107% | CCRF-CEM leukemia 99.2% | MOLT-4 leukemia 99.8%

CC(C)[C@H]1c2[nH]c3ccccc3c2C[C@H]2C(=O)N(CCCCCCC(=O)NO)CC(=O)N12
inactive: SK-MEL-2 melanoma 86.8% | EKVX NSCLC 93% | SN12C renal 90.2% | UO-31 renal 83.2% | TK-10 renal 72% | ACHN renal 98.2% | CAKI-1 renal 86.2% | A498 renal 90% | CCRF-CEM leukemia 27.8% | MOLT-4 leukemia 34.6%

COc1ccc(OC)c(NC(=O)CCCCCCNC(=O)C(O)(O)C(F)(F)F)c1
inactive: SK-MEL-2 melanoma 10.6% | EKVX NSCLC 56% | SN12C renal 58.9% | UO-31 renal 30.3% | TK-10 renal 12.9% | ACHN renal 15.3% | CAKI-1 renal 25.2% | A498 renal 38.3% | CCRF-CEM leukemia 23.5% | MOLT-4 leukemia 20%

Cc1ccc2c(n1)C(=O)C(Cl)=C(Nc1cccc(C)c1C)C2=O
inactive: EKVX NSCLC 31.2% | TK-10 renal 142% | CAKI-1 renal 56.5% | A498 renal 64%
active: SK-MEL-2 melanoma -42% | SN12C renal -73.4% | UO-31 renal -22.8% | ACHN renal -25.5% | CCRF-CEM leukemia 2.35% | MOLT-4 leukemia -10.3%

CCOC(=O)Nc1ccc2c(ccn2C(=O)c2cccc(F)c2)c1
active: A498 renal -6.19%
inactive: SK-MEL-2 melanoma 32% | EKVX NSCLC 44.1% | SN12C renal 48.7% | UO-31 renal 49.9% | TK-10 renal 59.9% | ACHN renal 53.4% | CAKI-1 renal 45.1% | CCRF-CEM leukemia 16.7% | MOLT-4 leukemia 30.2%

O=[N+]([O-])c1ccc(NC(=S)NNC(=S)Nc2ccc(F)cc2)cc1
inactive: SK-MEL-2 melanoma 105% | EKVX NSCLC 94.8% | SN12C renal 90.7% | UO-31 renal 70.2% | TK-10 renal 103% | ACHN renal 78.9% | CAKI-1 renal 68.7% | A498 renal 81.4% | CCRF-CEM leukemia 103% | MOLT-4 leukemia 80.8%

Source: PubChem BioAssay (NCI)
